# Assay results published in PubChem BioAssay (NCATS).
# Records with an inconclusive call do not appear. Where a call stands in place of a potency, no number is given. Activity calls are given as the source filed them. Calls come from the whole dose curve.
# Experiment: Natriuretic polypeptide receptor (hNpr1) antagonism - Pilot counterscreen GloSensor control cell line (AID 1347045)
# Details: HEK293 cGMP GloSensor cells, SNP-stimulated luminescence, 20 min; series mostly up to 38.3 µM
# Experimental: F. Fan, B. F. Binkowski, B. L. Butler, P. F. Stecha, M. K. Lewis, K. V. Wood, Novel genetically encoded biosensors using firefly luciferase. ACS Chem Biol 3, 346-351 (2008).
# PROTOCOL TABLE (as described by Inglese J, Shamu CE and Guy RK. 2007)
# SEQUENCE No. (e.g., 1, 2, 3, etc.); […] (e.g., Cells, Incubation, Reagent, etc.); VALUE and DESCRIPTION.
# 1. Cells. Seed 1500 HEK293 cGMP-sensor cells per well in 4uL into Greiner 1536-well white/solid bottom high base, TC plates.
# 2. Incubation. Incubate plated cells at 37C in 5% CO2, 95% RH overnight.
# 3. Reagent. Add 1uL per well GloSensor reagent from Promega (2% final concentration) or CO2 independent media vehicle control to respective columns of Greiner 1536-well plates.
# 4. Incubation. Incubate plated cells at room temperature for 2 h, protect from light.
# 5. Compounds. Library compounds and DMSO vehicle control added at 23nL per well, transferred by Pin Tool.
# 6. Incubation. Incubate plated cells for 30 min. at room temperature, protect from light.
# 7. Detector. GloSensor baseline pre-read luminescence measured using CCD-based camera (Viewlux).
# 8. Compound. Add 1uL of sodium nitroprusside (SNP) to 50 uM final concentration to stimulate soluble guanylyl cyclase (GC) or CO2 independent media as vehicle control.
# 9. Incubation. Incubate treated cells at room temperature for 20 min., protect from light.
# 10. Detector. GloSensor post-SNP luminescence measured using CCD-based camera (Viewlux).
# NOTES (numbers refer to Sequence numbers above; values are from representative experiments)
# 1. HEK293 cells expressing GIP/pGS-40F were grown to 85-95% confluence (48-72 h) in T175 culture flasks (CO2 independent media supplemented with 10% FBS, 1% Pen/Strep antibiotics, and 1 ug/mL puromycin). Trypsinize and harvest cells from T175 culture flasks and filter through 40 um cell strainer. Cells counted with Invitrogen Countess (30,000,000 - 50,000,000 cells/flask).
# 2. Cells incubated for 24 h. at 37C in 95% RH incubator with metal lid having gas-exchange holes.
# 3. Prepare GloSensor Reagent (Promega): Reconstitute GloSensor luciferase substrate by adding 8.2mL Hepes buffer to 250mg substrate, mix well, protect from light and stored at -80C. Prepare a fresh 12% GloSensor solution in CO2 independent supplemented plating media (see above). Mix well and store at ambient temperature, protected from light. 1uL 12% GloSensor Luciferase Reagent added (2% final concentration) to respective columns of 9 x 1536-well Greiner plate with BioRaptr, 1uL CO2 independent plating media added to respective columns as vehicle control with BioRaptr.
# 4. Cells incubated for 2 h. at ambient temperature, protected from light with metal lid having gas-exchange holes.
# 5. 23nL of LOPAC128 library compounds (7 plates) or DMSO vehicle control transferred to 9 Greiner white/solid bottom high base, TC plates in 7 interplate 1:5 titrations (see Yasgar, A. et al. 2008) with Pintool. Two of the 9 plates are DMSO-only in compound field at beginning and end of compound library-treated plates.
# 6. Cells incubated for 30-50 min. at ambient temperature protected from light with metal lid having gas-exchange holes.
# 7. Read GloSensor + Antagonist/Compound baseline Luminescence on the ViewLux [Exposure, 30 s; Gain, High; Speed, Slow; Binning, 2X]
# 8. SNP solution prepared at 500 mM (in H2O) stock concentration. From this a working dilution was prepared at 300 uM in CO2 Independent media. 1uL of 300 uM SNP (50 uM final concentration) or CO2 Independent media vehicle control dispensed into respective columns of 9 x Greiner 1536-well white/solid bottom, tissue culture plates with BioRaptr.
# 9. Cells incubated for 20 min. at ambient temperature, protected from light with metal lid having gas-exchange holes.
# 10. Read final luminescence on the ViewLux. [Exposure, 30 s; Gain, High; Speed, Slow; Binning, 2X.]
# […]
# Potency is the fitted concentration of half-maximal effect.
row,Structure (SMILES),Potency
1,N#CC(C#N)=Cc1ccc(O)c(O)c1,inactive
2,C[C@@H]1O[C@@H](O[C@H]2C[C@@H](O)[C@]3(CO)[C@H]4[C@H](O)C[C@]5(C)[C@@H](C6=CC(=O)OC6)CC[C@]5(O)[C@@H]4CC[C@]3(O)C2)[C@H](O)[C@H](O)[C@H]1O,inactive
3,C=C(C)[C@H]1Cc2c(ccc3c2O[C@@H]2COc4cc(OC)c(OC)cc4[C@@H]2C3=O)O1,117 nM (active)
4,CC(CCc1ccccc1)NC(C)C(O)c1ccc(O)cc1 (configuration not stated),inactive
5,CCCN1CCC[C@@H]2Cc3[nH]ncc3C[C@H]21,inactive
6,CC(=O)[C@H]1CC[C@H]2[C@@H]3CC[C@H]4C[C@](C)(O)CC[C@]4(C)[C@H]3CC[C@]12C,inactive
7,c1ccc(C2CC2)c(OCC2=NCCN2)c1,inactive
8,Cc1ccc(S(=O)(=O)N[C@@H](CCCCN)C(=O)CCl)cc1,inactive
9,CC(=O)[C@H]1CC[C@H]2[C@@H]3CC[C@H]4C[C@H](O)CC[C@]4(C)[C@H]3C(=O)C[C@]12C,inactive
10,CC[C@@H](CO)NC(=O)[C@@H]1C=C2c3cccc4c3c(cn4C)C[C@H]2N(C)C1,inactive
11,Cc1cccc(C)c1NC1=NCCCS1,inactive
12,NCC(O)c1ccc(O)cc1 (configuration not stated),inactive
13,NCC(CC(=O)O)c1ccc(Cl)cc1 (configuration not stated),inactive
14,COC[C@H]1OC(=O)c2coc3c2[C@@]1(C)C1=C(C3=O)C2CCC(=O)[C@@]2(C)C[C@H]1OC(C)=O (some centres not stated),inactive
15,CC(C)=CCOc1c2occc2cc2ccc(=O)oc12,inactive
16,CCCN1CCC[C@@H]2Cc3nc(N)ncc3C[C@H]21,inactive
17,COc1ccccc1N1CCNCC1,inactive
18,O=C1NCN(c2ccccc2)C12CCN(CC1COc3ccccc3O1)CC2 (configuration not stated),inactive
19,CCC1(C2=NCCN2)Cc2ccccc2O1 (configuration not stated),inactive
20,Nc1ccncc1,inactive
21,Cc1cccc(C)c1NC(=O)CN1CCCC1=O,inactive
22,CN1C[C@H](CNC(=O)OCc2ccccc2)C[C@@H]2c3cccc4c3c(cn4C)C[C@H]21,inactive
23,Cc1ncc(CNC(=O)N(CCCl)N=O)c(N)n1,inactive
24,CNCC(O)c1ccc(O)cc1 (configuration not stated),inactive
25,CCCC(C)(COC(N)=O)COC(=O)NC(C)C (configuration not stated),inactive
26,NN=C(N)N,inactive
27,NCC1(CC(=O)O)CCCCC1,inactive
